MgrA-DNA mod = S. aureus MgrA activity modulators, primary screen, biochemical, S. aureus Newman, fluorescence polarization | MgrA-DNA binding | inhibition, % (no concentration beside the values) | 84,000 tested, 0.13% active | AID 602314, 2012; in the data active = inhibition above about 30%, passing the limit was not always enough;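 note: 0% = protein plus DNA without compound and 100% = DNA alone without protein; higher means less MgrA bound to DNA so lower polarization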
* hit, by the source's call. This is one part of a sample in which hits are shown more often than they occur.

SMILES	MgrA-DNA mod
N#Cc1c(-c2ccccc2)cc(-c2ccco2)c(C#N)c1N	9
O=C(Nc1ccc2nc3c(=O)[nH]c(=O)[nH]c3nc2c1)C(F)(F)F	57*
CN(C)/C=C/C=C/c1cc(=O)cc(/C=C/C=C/N(C)C)o1	100*
CN(C)Cc1ccccc1C(O)c1ccccc1 (stereo not drawn)	0
O=C(O)/C=C\C(=O)Nc1cccc(C(F)(F)F)c1	-4
CCN1CN=C(SCc2ccc(Br)cc2)NC1	0
CCC(=O)Nc1ccc(C(=O)CSc2ncc(C#N)c(N)n2)cc1OC	3
Cc1ccc2oc(-c3ccc(NC(=O)C(F)(F)F)cc3)nc2c1	0
CCOC(=O)C1=C(N)OC2=C(C(=O)CCC2)C1c1ccccc1F (stereo not drawn)	-1
O=C(CSc1nnc(-c2ccoc2)c(-c2ccoc2)n1)c1ccc(N2CCCC2=O)cc1	42
Cc1ccccc1CSCc1ccc(C(=O)N2CCNc3ccccc3C2)o1	0
Cc1ccc2nc(-c3ccc(NC(=O)c4cc(C)on4)cc3)sc2c1	0
CCOc1cccc(=[O+]CC)c2c(C)oc(C)c12	63*
O=C(/C=C/c1ccco1)Nc1cccc(NC(=O)/C=C/c2ccco2)n1	7

Compound activity deposited in PubChem by ICCB-Longwood Screening Facility, Harvard Medical School.
